The values below come from PubChem BioAssay (NCI).

About 79,000 compounds went through this panel and 15% of them were active in at least one assay; those are over-represented in the sample as a whole. A number with no mark means an inactive call. Calls of active or inactive are those of the source. Cut-off read from the data, not from the text of the source: active = growth inhibition above about 70%; inactive = the rest.

Experiment [1] can be described thus: NCI Yeast Anticancer Drug Screen. Data for the rad50 strain (AID 155).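 Note: 0% = growth of vehicle-only cultures of the same strain.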 The conditions noted are these: S. cerevisiae rad50 strain growth inhibition, active compounds read high. The essentials: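 Inhibition values express reduced yeast growth in compound-treated cultures relative to vehicle-treated controls.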
A short description of experiment [2]: NCI Yeast Anticancer Drug Screen. Data for the mec2-1 strain (AID 157). The conditions noted are these: S. cerevisiae mec2-1 strain, active compounds read high. A digest of the protocol: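 Yeast mec2-1 mutant treated with compound. Readout: growth inhibition vs vehicle controls.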
The nature of experiment [3]: NCI Yeast Anticancer Drug Screen. Data for the sgs1 mgt1 strain (AID 161).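 Note: 0% = growth of cultures given vehicle only.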 The conditions noted are these: S. cerevisiae sgs1 mgt1 strain, active compounds read high. A digest of the protocol: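 Mutant yeast exposed to compound; growth scored against vehicle-only wells.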
The nature of experiment [4]: NCI Yeast Anticancer Drug Screen. Data for the cln2 rad14 strain (AID 165).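 Note: 0% = growth equal to vehicle treated cultures.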 The conditions noted are these: S. cerevisiae cln2 rad14 strain, active compounds read high. The essentials:
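cln2 rad14 yeast strain; compound exposure; growth inhibition read vs vehicle controls.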

Experiment [5] in a line: NCI Yeast Anticancer Drug Screen. Data for the bub3 strain (AID 167). The conditions noted are these: S. cerevisiae bub3 mutant strain, active compounds read high. A digest of the protocol:
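Steps: expose the mutant yeast strain to compound; grow alongside vehicle-treated cultures; measure growth; express inhibition against the vehicle cultures.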

Experiment [6] in a line: NCI Yeast Anticancer Drug Screen. Data for the mlh1 rad18 strain (AID 175). The following applies: S. cerevisiae mlh1 rad18 strain growth inhibition, active compounds read high. A digest of the protocol:
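Yeast w/ defined DNA-repair lesions; compound exposure; growth vs vehicle controls → % inhibition.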

The mark [7] stands for this setting: at 5.0 µM (retest, dose inferred, filed as 0.5).
The mark [8] stands for this setting: at 50.0 µM (retest, dose inferred, filed as 5.0).

In the case of `Cc1cccc(C)c1N=C(N)N[N+](=O)[O-]`, the growth inhibition was 45% in experiment [1] (setting [7]); 96% (active) in experiment [1] (setting [8]); 89.5% (active) in experiment [1] (at 50.0 µM); 53% in experiment [2] (setting [7]); 97% (active) in experiment [2] (setting [8]); 90.3% (active) in experiment [2] (at 50.0 µM). Besides, the growth inhibition in experiment [3] (setting [7]) is 90% (active); in experiment [3] (setting [8]) it was 98% (active); in experiment [4] (setting [7]) it was 57%; in experiment [4] (setting [8]), 98% (active); in experiment [5] (setting [7]), 27%; in experiment [5] (setting [8]) it was 97% (active). In addition, the growth inhibition in experiment [6] (setting [7]) is 33%; in experiment [6] (setting [8]), 99% (active); in experiment [6] (at 50.0 µM), 88% (active).
Consider `CCC[CH2][Sn]1([CH2]CCC)[O]c2ccccc2[O]1`, for which the growth inhibition was 9% in experiment [1] (setting [7]); 95% (active) in experiment [1] (setting [8]); 89% (active) in experiment [1] (at 50.0 µM); 23% in experiment [2] (setting [7]); 94% (active) in experiment [2] (setting [8]); 90.8% (active) in experiment [2] (at 50.0 µM). Besides, the growth inhibition was 13% in experiment [3] (setting [7]); 94% (active) in experiment [3] (setting [8]); 90.5% (active) in experiment [3] (at 50.0 µM); 0% in experiment [4] (setting [7]); 92% (active) in experiment [4] (setting [8]); 83.8% (active) in experiment [4] (at 50.0 µM). Besides, the figures for the growth inhibition in experiment [6] (setting [7]), in experiment [6] (setting [8]) and in experiment [6] (at 50.0 µM) were 11%, 96% (active) and 89.1% (active), respectively.
Turning to `O=C(O)C1CC2c3ccccc3C1([N+](=O)[O-])c1ccccc12` (stereo not drawn), the growth inhibition in experiment [1] (setting [7]) was 0%; in experiment [1] (setting [8]) it was 8%; in experiment [1] (at 50.0 µM) it was 14.2%; in experiment [2] (setting [7]), -1%; in experiment [2] (setting [8]) it was 4%; in experiment [2] (at 50.0 µM), 1.45%. Besides, the growth inhibition in experiment [3] (setting [7]) is 0%; in experiment [3] (setting [8]), 7%; in experiment [3] (at 50.0 µM) it was 31.1%; in experiment [4] (setting [7]) it was -3%; in experiment [4] (setting [8]), 15%; in experiment [4] (at 50.0 µM) it was 41%. Also, the results for the growth inhibition in experiment [6] (setting [7]), in experiment [6] (setting [8]) and in experiment [6] (at 50.0 µM) were 0%, 8% and 21.1%, respectively.
`O=C([CH-]C(=O)c1ccccc1)c1ccccc1.O=C([CH-]C(=O)c1ccccc1)c1ccccc1.O=C([CH-]C(=O)c1ccccc1)c1ccccc1.[OH3+].[Y+3]`: the growth inhibition in experiment [1] (setting [7]) is 46%; in experiment [1] (setting [8]), 99% (active); in experiment [1] (at 50.0 µM) it was 91.6% (active); in experiment [2] (setting [7]) it was 42%; in experiment [2] (setting [8]) it was 100% (active); in experiment [2] (at 50.0 µM), 93.5% (active). Besides, the growth inhibition in experiment [3] (setting [7]) is 53%; in experiment [3] (setting [8]) it was 100% (active); in experiment [3] (at 50.0 µM) it was 94.1% (active); in experiment [5] (setting [7]), 63%; in experiment [5] (setting [8]), 84% (active); in experiment [5] (at 50.0 µM) it was 92.5% (active). The growth inhibition in experiment [6] (setting [7]) was 56%; in experiment [6] (setting [8]), 100% (active); in experiment [6] (at 50.0 µM), 91.5% (active).
Turning to `COc1ccc([As+](c2ccccc2)(c2ccccc2)c2ccccc2)cc1`, the growth inhibition in experiment [1] (setting [7]) was 82% (active); in experiment [1] (setting [8]) it was 98% (active); in experiment [1] (at 50.0 µM) it was 99.1% (active); in experiment [2] (setting [7]) it was 88% (active); in experiment [2] (setting [8]), 99% (active); in experiment [2] (at 50.0 µM) it was 98.8% (active). Further, the growth inhibition in experiment [3] (setting [7]) was 93% (active); in experiment [3] (setting [8]), 99% (active); in experiment [3] (at 50.0 µM), 98.7% (active); in experiment [4] (setting [7]) it was 77% (active); in experiment [4] (setting [8]) it was 98% (active); in experiment [4] (at 50.0 µM), 99% (active). The growth inhibition in experiment [6] (setting [7]) is 91% (active); in experiment [6] (setting [8]), 98% (active); in experiment [6] (at 50.0 µM) it was 99% (active).
For `CC(=O)[O-].O=C([CH-]C(=O)c1ccccc1)c1ccccc1.O=C([CH-]C(=O)c1ccccc1)c1ccccc1.[Y+3]`, the growth inhibition is 35% in experiment [1] (setting [7]); 35% in experiment [1] (setting [8]); 91.4% (active) in experiment [1] (at 50.0 µM); 19% in experiment [2] (setting [7]); 19% in experiment [2] (setting [8]); 93.7% (active) in experiment [2] (at 50.0 µM). Also, the growth inhibition in experiment [3] (setting [7]) is 42%; in experiment [3] (setting [8]), 42%; in experiment [3] (at 50.0 µM), 93.6% (active); in experiment [5] (setting [7]), 21%; in experiment [5] (setting [8]), 21%; in experiment [5] (at 50.0 µM), 92% (active). The growth inhibition in experiment [6] (setting [7]) is 13%; in experiment [6] (setting [8]) it was 13%; in experiment [6] (at 50.0 µM), 90.5% (active).
As for `C[C@]12CC[C@H](OC3OC(CO)C(O)C(O)C3O)C[C@H]1CC[C@@H]1[C@@H]2CC[C@]2(C)[C@@H](C3=CCOC3=O)CC[C@]12O` (stereo partly drawn), the growth inhibition in experiment [1] (setting [7]) was 7%; in experiment [1] (setting [8]) it was 4%; in experiment [1] (at 50.0 µM), -11.2%; in experiment [2] (setting [7]) it was 6%; in experiment [2] (setting [8]), -2%; in experiment [2] (at 50.0 µM), -6.9%. Besides, the growth inhibition was -11% in experiment [4] (setting [7]); -35% in experiment [4] (setting [8]); 13.1% in experiment [4] (at 50.0 µM); -22% in experiment [5] (setting [7]); 7% in experiment [5] (setting [8]); -38.5% in experiment [5] (at 50.0 µM). Also, the growth inhibition in experiment [6] (setting [7]) was 6%; in experiment [6] (setting [8]), 21%; in experiment [6] (at 50.0 µM) it was 49.6%.
As to `CC(C)C1(NC(=O)C2CC3c4cccc5[nH]cc(c45)CC3N(C)C2)OC2(O)C3CCCN3C(=O)C(Cc3ccccc3)N2C1=O` (stereo not drawn), the growth inhibition in experiment [1] (setting [7]) is -26%; in experiment [1] (setting [8]), 94% (active); in experiment [1] (at 50.0 µM) it was 86.2% (active); in experiment [2] (setting [7]), -2%; in experiment [2] (setting [8]), 96% (active); in experiment [2] (at 50.0 µM), 90.8% (active). Further, the growth inhibition was -10% in experiment [3] (setting [7]); 92% (active) in experiment [3] (setting [8]); 86.7% (active) in experiment [3] (at 50.0 µM); 1% in experiment [4] (setting [7]); 96% (active) in experiment [4] (setting [8]); 84.3% (active) in experiment [4] (at 50.0 µM). Moreover, the growth inhibition in experiment [5] (setting [7]) was 30%; in experiment [5] (setting [8]), 96% (active); in experiment [5] (at 50.0 µM), 86.3% (active); in experiment [6] (setting [7]), 4%; in experiment [6] (setting [8]), 97% (active); in experiment [6] (at 50.0 µM) it was 83.4% (active).
In the case of `Clc1ccc(Cl)c(Cl)c1`, the growth inhibition in experiment [1] (setting [7]) is -10%; in experiment [1] (setting [8]) it was 99% (active); in experiment [1] (at 50.0 µM), 98.4% (active); in experiment [2] (setting [7]), -3%; in experiment [2] (setting [8]), 97% (active); in experiment [2] (at 50.0 µM) it was 99% (active). Further, the growth inhibition in experiment [4] (setting [7]) was 8%; in experiment [4] (setting [8]), 92% (active); in experiment [4] (at 50.0 µM), 96.5% (active); in experiment [5] (setting [7]), -8%; in experiment [5] (setting [8]) it was 98% (active); in experiment [5] (at 50.0 µM), 62%. Further, the figures for the growth inhibition in experiment [6] (setting [7]), in experiment [6] (setting [8]) and in experiment [6] (at 50.0 µM) were 2%, 99% (active) and 98.2% (active), respectively.
As for `O=C(NCC1(O)N=C(c2ccc(F)cc2)c2ccsc2-n2cccc21)c1ccc(Cl)cc1Cl` (stereo not drawn), the growth inhibition is 6% in experiment [1] (setting [7]); 63% in experiment [1] (setting [8]); 96.7% (active) in experiment [1] (at 50.0 µM); -2% in experiment [2] (setting [7]); 44% in experiment [2] (setting [8]); 95.5% (active) in experiment [2] (at 50.0 µM). Further, the growth inhibition in experiment [3] (setting [7]) is -8%; in experiment [3] (setting [8]), 63%; in experiment [3] (at 50.0 µM) it was 97.2% (active); in experiment [4] (setting [7]), 2%; in experiment [4] (setting [8]) it was 79% (active); in experiment [4] (at 50.0 µM), 93.8% (active). The growth inhibition was 6% in experiment [6] (setting [7]), 77% (active) in experiment [6] (setting [8]) and 94.9% (active) in experiment [6] (at 50.0 µM).
In the case of `O=C([CH-]C(=O)c1ccccc1)c1ccccc1.O=C([CH-]C(=O)c1ccccc1)c1ccccc1.O=C([CH-]C(=O)c1ccccc1)c1ccccc1.[Nd+3].[OH3+]`, the growth inhibition was 49% in experiment [1] (setting [7]); 99% (active) in experiment [1] (setting [8]); 91.8% (active) in experiment [1] (at 50.0 µM); 43% in experiment [2] (setting [7]); 100% (active) in experiment [2] (setting [8]); 93.8% (active) in experiment [2] (at 50.0 µM). For the same molecule, the growth inhibition in experiment [3] (setting [7]) was 55%; in experiment [3] (setting [8]) it was 100% (active); in experiment [3] (at 50.0 µM), 93.8% (active); in experiment [5] (setting [7]), 61%; in experiment [5] (setting [8]), 99% (active); in experiment [5] (at 50.0 µM) it was 92.5% (active). The figures for the growth inhibition in experiment [6] (setting [7]), in experiment [6] (setting [8]) and in experiment [6] (at 50.0 µM) were 60%, 100% (active) and 91.2% (active), respectively.
